According to PubChem BioAssay AID1159580 (chemical genetic matrix, 2015):
Screen size: about 5,500 compounds; about 2,000 (36%) were called active. Inconclusive results (about 18%) are left out. The list shows a part of the results. Unmarked numbers belong to inactive results. No stated cut-off is given here; in the data, active means normalized growth mostly below about 0.91 (no sharp cut-off); inconclusive means no clear call, values can overlap the other calls; inactive means mostly above about 0.92.

Assay: chemical genetic growth profiling, strain panel (AID 1159580);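 further: tested at 20 µM; growth read once vehicle control cultures reached saturation at 30 °C; 1 = growth at the plate median or of vehicle wells; lower values mean less growth of the strain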
Details: growth OD

## CC(=O)OC[C@@]1(O)C[C@@]23CCC4c5ccoc5CC[C@]4(C)C2CC[C@@H]1C3 (some centres not stated)
S. cerevisiae deletion strains, locus YJR075W, strain HOC1, active compounds read low
  normalized growth: 1.01
S. cerevisiae deletion strains, locus YKL009W, strain mrt4, active compounds read low
  normalized growth: 0.868 (active)
S. cerevisiae deletion strains, locus YKL068W, active compounds read low
  normalized growth: 0.969
S. cerevisiae deletion strains, locus YKL085W, strain MDH1 (second series), active compounds read low
  normalized growth: 0.967
S. cerevisiae deletion strains, locus YKL085W, strain MDH1, active compounds read low
  normalized growth: 0.967
S. cerevisiae deletion strains, locus YKL160W, strain elf1, active compounds read low
  normalized growth: 0.978
S. cerevisiae deletion strains, locus YKL190W, strain CNB1, active compounds read low
  normalized growth: 0.986
S. cerevisiae deletion strains, locus YKR001C, strain vps1, active compounds read low
  normalized growth: 0.942
S. cerevisiae deletion strains, locus YKR026C, strain gcn3, active compounds read low
  normalized growth: 1.01
S. cerevisiae deletion strains, locus YKR091W, strain srl3, active compounds read low
  normalized growth: 1
S. cerevisiae deletion strains, locus YLL001W, strain dnm1, active compounds read low
  normalized growth: 0.974
S. cerevisiae deletion strains, locus YLL026W, active compounds read low
  normalized growth: 1.02
S. cerevisiae deletion strains, locus YLL041C, strain sdh2, active compounds read low
  normalized growth: 1.02
S. cerevisiae deletion strains, locus YLR027C, strain aat2, active compounds read low
  normalized growth: 1.01
S. cerevisiae deletion strains, locus YLR039C, strain RIC1, active compounds read low
  normalized growth: 0.661 (active)
S. cerevisiae deletion strains, locus YLR058C, strain SHM2, active compounds read low
  normalized growth: 0.973
S. cerevisiae deletion strains, locus YLR102C, strain apc9, active compounds read low
  normalized growth: 0.973
S. cerevisiae deletion strains, locus YLR113W, strain HOG1, active compounds read low
  normalized growth: 0.901
S. cerevisiae deletion strains, locus YLR221C, strain rsa3, active compounds read low
  normalized growth: 0.968
S. cerevisiae deletion strains, locus YLR258W, strain gsy2, active compounds read low
  normalized growth: 0.99
S. cerevisiae deletion strains, locus YLR262C, strain YPT6 (second series), active compounds read low
  normalized growth: 0.817 (active)
S. cerevisiae deletion strains, locus YLR262C, strain YPT6, active compounds read low
  normalized growth: 0.624
S. cerevisiae deletion strains, locus YLR268W, strain sec22, active compounds read low
  normalized growth: 0.987
S. cerevisiae deletion strains, locus YLR320W, strain mms22, active compounds read low
  normalized growth: 0.945
S. cerevisiae deletion strains, locus YLR330W, strain CHS5, active compounds read low
  normalized growth: 0.969
S. cerevisiae deletion strains, locus YLR342W, strain FKS1 (second series), active compounds read low
  normalized growth: 0.775 (active)
S. cerevisiae deletion strains, locus YLR342W, strain FKS1, active compounds read low
  normalized growth: 1.01
S. cerevisiae deletion strains, locus YLR357W, strain rsc2, active compounds read low
  normalized growth: 0.963
S. cerevisiae deletion strains, locus YLR370C, strain arc18, active compounds read low
  normalized growth: 1
S. cerevisiae deletion strains, locus YLR371W, strain rom2, active compounds read low
  normalized growth: 0.96
S. cerevisiae deletion strains, locus YLR384C, strain iki3, active compounds read low
  normalized growth: 1.03
S. cerevisiae deletion strains, locus YLR418C, strain cdc73, active compounds read low
  normalized growth: 0.983
S. cerevisiae deletion strains, locus YML016C, strain PPZ1, active compounds read low
  normalized growth: 0.978
S. cerevisiae deletion strains, locus YML032C, strain rad52, active compounds read low
  normalized growth: 0.884 (active)
S. cerevisiae deletion strains, locus YML120C, strain ndi1, active compounds read low
  normalized growth: 1.01
S. cerevisiae deletion strains, locus YML124C, strain tub3, active compounds read low
  normalized growth: 0.98
S. cerevisiae deletion strains, locus YMR058W, strain fet3, active compounds read low
  normalized growth: 0.952
S. cerevisiae deletion strains, locus YMR078C, strain ctf18, active compounds read low
  normalized growth: 0.965
S. cerevisiae deletion strains, locus YMR125W, strain sto1, active compounds read low
  normalized growth: 0.988
S. cerevisiae deletion strains, locus YMR129W, active compounds read low
  normalized growth: 1.02
S. cerevisiae deletion strains, locus YMR205C, strain PFK2, active compounds read low
  normalized growth: 0.981
S. cerevisiae deletion strains, locus YMR223W, strain ubp8, active compounds read low
  normalized growth: 0.905
S. cerevisiae deletion strains, locus YMR231W, strain pep5, active compounds read low
  normalized growth: 1.01
S. cerevisiae deletion strains, locus YMR263W, strain SAP30, active compounds read low
  normalized growth: 0.985
S. cerevisiae deletion strains, locus YMR307W, strain GAS1, active compounds read low
  normalized growth: 0.779
S. cerevisiae deletion strains, locus YNL067W, strain RPL9B, active compounds read low
  normalized growth: 0.963
S. cerevisiae deletion strains, locus YNL071W, strain lat1, active compounds read low
  normalized growth: 0.964
S. cerevisiae deletion strains, locus YNL128W, strain TEP1, active compounds read low
  normalized growth: 0.997
S. cerevisiae deletion strains, locus YNL153C, strain GIM3, active compounds read low
  normalized growth: 0.992
S. cerevisiae deletion strains, locus YNL183C, strain NPR1, active compounds read low
  normalized growth: 0.877
S. cerevisiae deletion strains, locus YNL209W, strain ssb2, active compounds read low
  normalized growth: 1.02
S. cerevisiae deletion strains, locus YNL233W, strain BNI4, active compounds read low
  normalized growth: 0.947
S. cerevisiae deletion strains, locus YNL248C, strain rpa49, active compounds read low
  normalized growth: 0.96
S. cerevisiae deletion strains, locus YNL250W, strain rad50, active compounds read low
  normalized growth: 0.976
S. cerevisiae deletion strains, locus YNL271C, strain bni1, active compounds read low
  normalized growth: 0.975
S. cerevisiae deletion strains, locus YNL298W, strain CLA4, active compounds read low
  normalized growth: 0.891 (active)
S. cerevisiae deletion strains, locus YNL307C, strain MCK1, active compounds read low
  normalized growth: 0.778 (active)
S. cerevisiae deletion strains, locus YNL322C, strain KRE1 (second series), active compounds read low
  normalized growth: 1.03
S. cerevisiae deletion strains, locus YNL322C, strain KRE1, active compounds read low
  normalized growth: 0.997
S. cerevisiae deletion strains, locus YNR049C, strain mso1, active compounds read low
  normalized growth: 1.01
S. cerevisiae deletion strains, locus YNR052C, strain pop2, active compounds read low
  normalized growth: 0.938
S. cerevisiae deletion strains, locus YOL006C, strain TOP1, active compounds read low
  normalized growth: 1.11
S. cerevisiae deletion strains, locus YOL012C, strain htz1
  normalized growth: 1.41
S. cerevisiae deletion strains, locus YOL147C, strain pex11, active compounds read low
  normalized growth: 0.971
S. cerevisiae deletion strains, locus YOR001W, strain rrp6, active compounds read low
  normalized growth: 0.985
S. cerevisiae deletion strains, locus YOR061W, strain CKA2, active compounds read low
  normalized growth: 0.952
S. cerevisiae deletion strains, locus YOR069W, strain VPS5, active compounds read low
  normalized growth: 0.981
S. cerevisiae deletion strains, locus YOR070C, strain gyp1, active compounds read low
  normalized growth: 1.01
S. cerevisiae deletion strains, locus YOR080W, strain dia2, active compounds read low
  normalized growth: 1.02
S. cerevisiae deletion strains, locus YOR083W, strain WHI5, active compounds read low
  normalized growth: 0.978
S. cerevisiae deletion strains, locus YOR106W, strain vam3, active compounds read low
  normalized growth: 0.998
S. cerevisiae deletion strains, locus YOR136W, strain idh2, active compounds read low
  normalized growth: 0.95
S. cerevisiae deletion strains, locus YOR144C, strain elg1, active compounds read low
  normalized growth: 0.97
S. cerevisiae deletion strains, locus YOR184W, strain ser1, active compounds read low
  normalized growth: 0.69 (active)
S. cerevisiae deletion strains, locus YOR231W, strain MKK1, active compounds read low
  normalized growth: 0.872
S. cerevisiae deletion strains, locus YOR265W, strain rbl2, active compounds read low
  normalized growth: 1.01
S. cerevisiae deletion strains, locus YOR270C, strain vph1, active compounds read low
  normalized growth: 1.21
S. cerevisiae deletion strains, locus YOR290C, strain snf2, active compounds read low
  normalized growth: 0.927
S. cerevisiae deletion strains, locus YOR316C, strain cot1, active compounds read low
  normalized growth: 0.966
S. cerevisiae deletion strains, locus YPL051W, strain arl3, active compounds read low
  normalized growth: 0.967
S. cerevisiae deletion strains, locus YPL055C, strain LGE1, active compounds read low
  normalized growth: 0.954
S. cerevisiae deletion strains, locus YPL078C, strain atp4, active compounds read low
  normalized growth: 0.931
S. cerevisiae deletion strains, locus YPL106C, strain sse1, active compounds read low
  normalized growth: 0.99
S. cerevisiae deletion strains, locus YPL240C, strain hsp82, active compounds read low
  normalized growth: 1.01
S. cerevisiae deletion strains, locus YPL241C, strain CIN2, active compounds read low
  normalized growth: 0.978
S. cerevisiae deletion strains, locus YPL256C, strain CLN2, active compounds read low
  normalized growth: 0.927
S. cerevisiae deletion strains, locus YPR119W, strain clb2, active compounds read low
  normalized growth: 0.967
S. cerevisiae deletion strains, locus YPR141C, strain kar3, active compounds read low
  normalized growth: 0.989
S. cerevisiae deletion strains, locus YPR163C, strain tif3, active compounds read low
  normalized growth: 0.962
S. cerevisiae deletion strains, locus YPR167C, strain met16, active compounds read low
  normalized growth: 0.978
S. cerevisiae deletion strains, strain wtn01, active compounds read low
  normalized growth: 0.948
S. cerevisiae strains, strain wild type, active compounds read low
  normalized growth: 0.964
